Data published in PubChem BioAssay AID624416 (The Scripps Research Institute Molecular Screening Center, 2012).
About 1,500 (0.42%) of roughly 360,000 compounds were called active. The entries come from a sample that favours actives as a whole. Unmarked numbers belong to inactive results. No stated cut-off is given here; in the data, active means inhibition above about 8.5%; inactive means the rest.

The compounds below were run on HIV-1 gp120 / PG9 antibody interaction (assay: binders of HIV-1 gp120 antibody PG9, primary screen, biochemical, TR-FRET (AID 624416)). Conditions: TR-FRET gp120-PG9 antibody binding; at 6.7 µM; active compounds read high.
`C#CCN([C@@H](C)C(=O)OCC)S(=O)(=O)c1ccc(Br)cc1F` gave an inhibition of -1.25%. `COCCNC(=S)N(C)[C@H]1C[C@H]2c3[nH]c4ccccc4c3CCN2C[C@H]1[C@H](C)O` showed an inhibition of -0.82%. `C=CC1=CCN(S(=O)(=O)C(C)(C)C)[C@@H]1CCO` showed an inhibition of 0.76%. `CCOC(=O)CNC(=O)N(C)[C@H]1C[C@H]2c3[nH]c4c(-c5ccc6c(c5)OCO6)cccc4c3CCN2C(=O)[C@H]1[C@H](C)O` showed an inhibition of -0.88%. Compound `COc1ccc(Cl)cc1NC(=O)CN1CCN(C(=O)N2CCOCC2)CC1` has an inhibition of 1.73%. With `C=CCn1c(=NC(=O)c2ccc(S(=O)(=O)N3CCCC3)cc2)sc2cc(NC(C)=O)ccc21` the inhibition was 13% (active). For `COc1cc(N)c(Cl)cc1C(=O)OCC(=O)c1ccc2c(c1)NC(=O)CO2`, the inhibition was -0.01%. `O=C(COC(=O)c1cccc(Cl)c1)Nc1ccc2[nH]c(=O)[nH]c2c1` gave an inhibition of 0.75%. Work on `CC(C)[C@@H](C)/C=C/[C@@H](C)[C@H]1CC[C@@H]2[C@]1(C)CCC1[C@]23C=C[C@]2(C[C@@H](O)CC[C@]12C)N(c1ccc([N+](=O)[O-])cn1)O3` (stereo partly specified) yielded an inhibition of -1.14%. Work on `Nc1ncnc2c1ncn2[C@@H]1O[C@H](C(=O)N[C@@H](CCc2ccccc2)C(=O)N2CCCN(Cc3cccs3)CC2)[C@@H](O)[C@H]1O` yielded an inhibition of 0.34%. `O=C(COc1ccc2c3c(c(=O)oc2c1)CCC3)NC1CCCCC1` was tested, and the inhibition was -0.41%. In the case of `NNc1nc2c(Cl)cccc2s1`, the inhibition is reported as -3.22%. With `NC(=O)c1ncn([C@@H]2O[C@H](C(=O)O)[C@@H](O)[C@H]2O)n1` the inhibition was -0.47%. For `CCCCCCCCN1C(=O)[C@@H](CC(=O)NCc2ccc(C)o2)C[C@@]2(C(=O)OC)C1=C[C@H](C(C)(C)C)O[C@@H]2C`, the inhibition was 0.05%. `CCn1c(CNC(=O)c2ccco2)nnc1SCC(=O)Nc1cccc(F)c1` was tested, and the inhibition was -1.17%. In the case of `O=C(N[C@H](Cc1ccccc1)C(=O)N1CCCN(Cc2cccs2)CC1)[C@H]1O[C@@H](n2ccc(=O)[nH]c2=O)[C@H](O)[C@@H]1O`, the inhibition is reported as -1.49%. With `O=C(CN1CCCSc2ccccc21)N1CCN(S(=O)(=O)c2cccc(F)c2)CC1` the inhibition was -0.88%. `O=C(CN1CCCCCC1)Nc1ccc(S(=O)(=O)N2CCCCC2)cc1` gave an inhibition of -1.07%. `CC[C@H](C)[C@H]1CNC(=O)C(=O)N1CC1CCN(CCc2ccc(OC)c(OC)c2)CC1` gave an inhibition of -1.11%. Compound `CC1CCN(C(=O)c2ncn3c2C(=O)N[C@@H](C)C3)CC1` has an inhibition of -0.93%. In the case of `Cc1cc2c(cc1C)N1C(=O)c3cc4ccccc4cc3NC(=O)C1C(=O)N2` (stereo unspecified), the inhibition is reported as 9.79% (active). With `COc1ccc(SSc2ccc(OC)cc2C(=O)O)c(C(=O)O)c1` the inhibition was -0.62%. For `Cc1cc(OC(=O)NCCc2ccc(F)cc2)ccc1F`, the inhibition was 0.4%. Work on `CN(C)C(=O)N1CCN(C(=O)[C@@H](Cc2ccccc2)NC(=O)[C@H]2O[C@@H](n3ccc(N)nc3=O)[C@H](O)[C@@H]2O)CC1` yielded an inhibition of -2.32%. In the case of `CC1CCCN(c2cccc3c2S(=O)(=O)N(Cc2ccc(F)cc2)[C@@H](C)[C@H](c2ccccc2)O3)C1` (stereo partly specified), the inhibition is reported as 0.43%. `CC(=NNC(N)=O)c1ccc(Cl)c(-n2cccc2)c1` gave an inhibition of 0.53%. For `O=C(NCc1ccc(Cl)cc1)c1cc(=O)nc2sc(-c3ccccc3)nn12`, the inhibition was -2.19%. `CC(C)CNc1cccc2c1S(=O)(=O)N[C@H](CC(C)C)CO2` was tested, and the inhibition was -0.01%. For `COc1ccc(C)cc1NC(=O)CSc1ccc(Cl)cc1`, the inhibition was -1.28%. `N#CC1=C(N)Oc2[nH]c(=S)[nH]c(=O)c2C12C(=O)Nc1ccccc12` (stereo unspecified) gave an inhibition of -2.89%. In the case of `O=C(NCCc1ccccn1)c1cc(C(=O)C2CCCCC2)c[nH]1`, the inhibition is reported as 10.2% (active). With `O=C(C1=C(O)C(=O)N(Cc2ccccc2)C1c1ccco1)c1ccco1` (stereo unspecified) the inhibition was 17.9% (active). With `CCCCNC(=O)CSc1nc2n[nH]c(C)c2c(=N)n1-c1cccc(Cl)c1C` the inhibition was 20.8% (active). In the case of `COc1ccc(CCNC(=O)CSc2nnc3ccc(-c4ccncc4)nn23)cc1`, the inhibition is reported as -1.52%. `O=C(COC(=O)c1cccc(Br)c1)Nc1cccc2c1C(=O)c1ccccc1C2=O` was tested, and the inhibition was 12% (active). In the case of `N#C/C=C1\Sc2ccccc2C(=O)N1CC(=O)N1CCN(S(=O)(=O)c2ccccc2)CC1`, the inhibition is reported as 16.5% (active). In the case of `CSc1nnc(SCc2nc3sc(C(=O)O)c(C)c3c(=O)[nH]2)s1`, the inhibition is reported as -1.42%. In the case of `CC(C)(C)n1nc(C2CC2)c(Br)c1NC(=O)c1ccccc1F`, the inhibition is reported as 0.97%. For `COc1ccc(-c2c(C)nn3c(N4CCC(C(=O)N5CCCCC5)CC4)cc(C)nc23)cc1OC`, the inhibition was 30.3% (active). For `Cc1ccc(-c2cc(C(=O)NCc3cn(C)nc3C)c3cc(Br)ccc3n2)cc1`, the inhibition was 11.4% (active). Work on `O=C(NCc1ccccc1)[C@H]1CCCN1C(=O)[C@H]1CCCN1C(=O)N1CCOCC1` yielded an inhibition of -0.88%.
